The values that follow come from PubChem BioAssay AID2685 (National Center for Advancing Translational Sciences (NCATS), 2010).

Hit rate of the full screen: of about 320,000 compounds, about 2,100 (0.66%) were called active. Inconclusive results (about 53%) are left out. Calls come from the whole dose curve; as a rule, active = well fitted inhibition curve with a large enough effect in the signal ratio, with a control signal flat (not every such curve was filed as active); inconclusive = small, poorly fitted or top-dose-only effect, or effect the other way, or a change in a side signal; inactive = flat fitted curve, though single readings scatter; the % refers to the signal ratio. The sample as a whole holds a higher share of actives than the screen did.
Potency is the fitted concentration of half-maximal effect.

The nature of the test: qHTS Assay for Lipid Storage Modulators in Drosophila S3 Cells.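 For cell number change: cells counted by Cell Tracker Red CMTPX staining in the red channel.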 For lipid storage change, negative = inhibition: % is set by controls: 0 for no effect and ±100 for the full control effect. To be noted: BODIPY lipid droplet fluorescence, 18-24 h, cells fed with added oleic acid; cell number change: measured here: cell count max response; series mostly up to 46.1 µM; lipid storage change, negative = inhibition: at the top concentration. In short, it runs like this: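 Laser-scanning cytometry quantifies lipid droplet accumulation (500–530 nm total intensity; droplet/cell object ratio) in oleic acid-fed (400 uM added) Drosophila S3 cells treated with a concentration series. 20 uM Triacsin C defined 100% inhibition.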
`O=C(NC(Cc1ccccc1)C(=O)O)c1ccco1` (stereo not given): the “lipid storage change, negative = inhibition” value is 16% (inactive) and the cell number change came out at 6.62%.

As for `S=C(NCCc1ccccc1)N1CCn2cccc2C1c1ccncc1` (stereo not given), the Potency is 7.31 µM (active) and the cell number change was 15.3%.

In the case of `O=C(CN1CCN(c2ccccc2O)CC1)Nc1cc(S(=O)(=O)N2CCCC2)ccc1Cl`, the Potency was 0.259 µM (active) and the cell number change is -12.2%.

`Cc1cc(C)cc(SCc2noc(C(=O)NCc3ccccc3)c2C(=O)NCc2ccccc2)c1`: the “lipid storage change, negative = inhibition” value was 5.46% (inactive) and the cell number change was -2.6%.

As for `Cc1nc2ccccn2c1C(=O)N/N=C/c1ccccc1`, the “lipid storage change, negative = inhibition” value was -11.4% (inactive) and the cell number change is 9.24%.

With `CNC(=O)/C(=C\c1cccc(Oc2ccccc2)c1)NC(=O)c1ccccc1`, the “lipid storage change, negative = inhibition” value is -0.332% (inactive) and the cell number change is 2.1%.

For the compound `COC(=O)Cn1c(=NC(=O)c2cc(OC)cc(OC)c2)sc2cc(OC)ccc21`, the “lipid storage change, negative = inhibition” value was -18.2% (inactive) and the cell number change is -0.279%.

In the case of `O=[N+]([O-])c1cc2c(cc1Br)CCN2`, the “lipid storage change, negative = inhibition” value is 21.7% (inactive) and the cell number change is -0.505%.

Take `O=C(NS(=O)(=O)Oc1cccc(Cl)c1Cl)OC[C@@H]1CCCN2CCCCC12` (stereo not given in full): the compound was called inactive and the cell number change was -10.2%.

Consider `CSCC[C@H](NC(=O)Nc1cccc(Br)c1)C(=O)O`, for which the “lipid storage change, negative = inhibition” value was -5.56% (inactive) and the cell number change is 8.72%.

Consider `O=C(/C=C/c1cccc(Cl)c1)NCCc1ccccc1`, for which the “lipid storage change, negative = inhibition” value is 8.05% (inactive) and the cell number change was 4.34%.

As for `CCOc1ccc(OCc2ccc(C(=O)Nc3ccc(Cl)cn3)o2)cc1`, the “lipid storage change, negative = inhibition” value is 12.2% (inactive) and the cell number change came out at 16.1%.

As to `Cc1ccc(C)c(NC(=S)NCC(c2ccccc2)N(C)C)c1` (stereo not given), the result was inactive.

In the case of `C=CCNC(=O)/C(C#N)=C\c1cc(Cl)c(OCC)c(OC)c1`, the Potency was 14.6 µM (active) and the cell number change was -28.8%.

With `Cc1cc(S(=O)(=O)N2CCN(CC(=O)NCCc3cccs3)CC2)ccc1Br`, the Potency was 6.51 µM (active) and the cell number change is -0.491%.

As for `CCOC(=O)N1CCC(NC(=O)c2ccc(CO)c(C(=O)NC3CCN(C(=O)OCC)CC3)c2)CC1`, the call was inactive.

`Cc1ccc(NC(=O)CS(=O)CC(=O)Nc2ccccc2-c2ccc(C)o2)cc1` (stereo not given): the outcome was inactive and the cell number change turned out to be 17.8%.

As for `NC(=O)c1ccc(N=Nc2c(O)c3ccccc3[nH]c2=O)cc1`, the “lipid storage change, negative = inhibition” value was 5.32% (inactive) and the cell number change is 9.46%.

As to `CC(C)CCNC(=O)CN(C(=O)CCC(=O)Nc1nccs1)C1CCCCC1`, the Potency is 1.3 µM (active) and the cell number change is -4.17%.

As for `Cc1ccc2nc(SC(C)C(=O)N3CCCC3)[nH]c2c1` (stereo not given), the “lipid storage change, negative = inhibition” value was 8.55% (inactive) and the cell number change stood at 17.4%.

Consider `NC(=O)N/N=C/c1cn(-c2ccccc2)nc1-c1ccccc1`, for which the compound was called inactive and the cell number change was 15.1%.

Take `CCN(CC)C(c1ccc(F)cc1)c1nnnn1C1CCCCC1` (stereo not given): the “lipid storage change, negative = inhibition” value was 10.6% (inactive) and the cell number change was -7.83%.

For `Cc1cc(-c2ccc(C)c(S(=O)(=O)N3CC(=O)Nc4ccccc43)c2)on1`, the Potency was 1.03 µM (active) and the cell number change was found to be 3.36%.

In the case of `CC(CC(=O)N1CCN(c2cccc(Cl)c2)CC1)S(=O)(=O)c1ccc2c(c1)NC(=O)CO2` (stereo not given), the Potency was 6.51 µM (active).

With `CCS(=O)(=O)N1CCC(C(=O)NCc2ccc(OC)cc2OC)CC1`, the “lipid storage change, negative = inhibition” value is -1.87% (inactive) and the cell number change is 16%.

For the compound `Cc1ccc(S(=O)(=O)N2CCC(C(=O)N[C@@H](C)C(=O)NCCc3ccccc3)CC2)cc1`, the “lipid storage change, negative = inhibition” value was 11.5% (inactive) and the cell number change worked out at 4.36%.

As for `COc1ccc(NC(=O)C2CC(c3c(F)cccc3Cl)=NO2)cc1OC` (stereo not given), the “lipid storage change, negative = inhibition” value was -13% (inactive) and the cell number change is -11.7%.

Take `COc1ccc(S(=O)(=O)NCC2CCCN(C(=O)CC3CCCC3)C2)cc1` (stereo not given): the “lipid storage change, negative = inhibition” value was -12% (inactive) and the cell number change was determined as -9.37%.

With `Cc1ccc(NC(=O)CC2Oc3ccc(C)cc3NC2=O)c(C)c1` (stereo not given), the “lipid storage change, negative = inhibition” value is -7.11% (inactive) and the cell number change amounted to 7.72%.

On to `CCc1ccc(/C=C2\SC(=S)N(CCC(=O)NC3=NCCS3)C2=O)cc1`, for which the “lipid storage change, negative = inhibition” value is -19.7% (inactive).

In the case of `CCC(C)NC(=O)[C@H]1N2C(=O)c3ccccc3C2SC1(C)C` (stereo not given in full), the “lipid storage change, negative = inhibition” value is -2.79% (inactive) and the cell number change was 25%.

For `COc1ccc(C(c2nnnn2C(C)(C)C)N2CCN(C(=O)c3ccco3)CC2)cc1` (stereo not given), the compound was called inactive and the cell number change amounted to 15.4%.

Turning to `COc1ccc(C2/C(=C(/O)c3ccc(C)cc3)C(=O)C(=O)N2c2ccccn2)cc1OC` (stereo not given), the “lipid storage change, negative = inhibition” value is -1.13% (inactive) and the cell number change was -0.743%.

In the case of `O=C(Nc1ccccc1N1CCN(C(=O)c2ccccc2)CC1)c1ccc([N+](=O)[O-])o1`, the Potency was 8.2 µM (active) and the cell number change is 11.7%.

For `O=C(c1ccc(CS(=O)c2cccc(Cl)c2)o1)N1CCN(c2ccccn2)CC1` (stereo not given), the Potency was 18.4 µM (active) and the cell number change worked out at -26.2%.

With `N/C(=N\OC(=O)/C=C/c1ccccc1)c1ccccn1`, the “lipid storage change, negative = inhibition” value was 2.94% (inactive).

With `O=C1/C(=C/c2cccs2)SC(=S)N1CCCC(=O)N(CCO)c1ccccc1`, the “lipid storage change, negative = inhibition” value is -14.3% (inactive) and the cell number change was determined as 6.09%.

`Cc1c(OC(C)C(=O)NCCCN2CCOCC2)ccc2c3c(c(=O)oc12)CCCC3` (stereo not given): the call was inactive and the cell number change is 8.4%.

With `O=C(Nc1ncccn1)c1ccc([N+](=O)[O-])o1`, the “lipid storage change, negative = inhibition” value was -14.6% (inactive) and the cell number change was -11.9%.

Take `O=C(c1ccccc1)N1CCN(C2CCCCC2)CC1`: the “lipid storage change, negative = inhibition” value was 2.03% (inactive) and the cell number change is 7.93%.

With `CCCC(C(=O)NC1CCCC1)N(C(=O)c1snc(C(N)=O)c1N)c1ccc(F)cc1` (stereo not given), the “lipid storage change, negative = inhibition” value is 23.9% (inactive) and the cell number change amounted to -10.5%.

On to `N=c1c(C(=O)NCc2ccco2)cc2c(=O)n3ccccc3nc2n1C1CCCC1`, for which the Potency is 0.651 µM (active) and the cell number change is 10.3%.

With `O=C(CN1C(=O)COc2ccccc21)N1CCCc2ccccc21`, the “lipid storage change, negative = inhibition” value is -23.7% (inactive) and the cell number change is 11.3%.

For `COC(=O)c1ccc(C(=O)OCCCc2nc3ccc(N)cc3[nH]2)cc1`, the “lipid storage change, negative = inhibition” value was 15.8% (inactive) and the cell number change is 2.42%.

Take `COC(=O)[C@@H]1C[C@@]2(O)[C@@H](O)[C@@H](O)[C@@H](O)C[C@H]2N1CC(c1ccccc1)c1ccccc1`: the “lipid storage change, negative = inhibition” value was -0.438% (inactive).

For the compound `O=C(c1cccc([N+](=O)[O-])c1)N1CCN(c2cccc(Cl)c2)CC1`, the “lipid storage change, negative = inhibition” value was 19.9% (inactive).
